Assay results as given in PubChem BioAssay AID588773 (The Scripps Research Institute Molecular Screening Center, 2011).
The source made the active and inactive calls.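 Rule for the calls: active = inhibition of plasma PAF acetylhydrolase at a set limit or more at 0.1 µM, with tenfold selectivity over all off-targets; inactive = inhibition below the limit or weaker selectivity.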

Experiment: competitive ABPP of pPAFAH versus proteome off-targets – biochemical, gel-based, FP-Rh fluorescence, mouse, HTS hit compounds, selectivity assay for pPAFAH inhibitor project, late-stage follow-up (AID 588773)
Settings: MW 32 kDa protein, at 10 µM

Row | SMILES | outcome
1 | O=C(Oc1ccc([N+](=O)[O-])cc1)N1CCC(N2CCCCC2)CC1 | inactive
2 | CN(C)C(=O)Oc1noc2cc(Cl)ccc12 | inactive
